PubChem BioAssay AID833 (The Scripps Research Institute Molecular Screening Center, 2007)
Hit rate of the full screen: of about 16,000 compounds, about 80 (0.5%) were called active. Shown is part of a subset that was picked to be rich in actives. Values without a mark were called inactive. Cut-off read from the data, not from the text of the source: active = activation above about 15%; inactive = the rest.

Each compound was assayed against Galanin receptor type 2 (Rattus norvegicus) (UniProt O08726) (assay: agonists of rat galanin receptor 2 (GALR2) (AID 833)). Settings: cell-based GALR2 agonist screen; at 10 µM; active compounds read high.
Chain of Galanin receptor type 2 (Rattus norvegicus) (O08726 whole entry, looked up): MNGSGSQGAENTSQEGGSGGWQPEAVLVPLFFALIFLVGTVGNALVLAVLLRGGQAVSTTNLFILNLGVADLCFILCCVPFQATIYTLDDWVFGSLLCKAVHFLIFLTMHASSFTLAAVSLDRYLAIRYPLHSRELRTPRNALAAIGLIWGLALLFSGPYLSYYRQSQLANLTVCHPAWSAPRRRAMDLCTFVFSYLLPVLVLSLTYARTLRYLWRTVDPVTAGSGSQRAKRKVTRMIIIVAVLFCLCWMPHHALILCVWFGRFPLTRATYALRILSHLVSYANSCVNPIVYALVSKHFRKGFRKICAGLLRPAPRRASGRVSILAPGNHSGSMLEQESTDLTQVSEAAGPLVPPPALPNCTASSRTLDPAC

SMILES	activation
COC(=O)c1sccc1NC(=S)Nc1ccc(C)cc1	-4.74%
COC(=O)c1sccc1S(=O)(=O)Nc1ccccc1Sc1ncnc2c(C)csc12	-5.48%
N#Cc1ccc(N2CCSCC2)cc1[N+](=O)[O-]	-4.09%
CCOC(=O)c1cc(CC)sc1NC(=O)c1cccnc1Oc1ccccc1	-8.18%
CC(=O)/C(=C\N(C)C)c1ncccc1[N+](=O)[O-]	-5.71%
COC(=O)c1c(C(=O)OC)c2n(c1C)CCS2	-6.88%
O=C(O)c1cc(=O)[nH]c2c(Cl)cc(Cl)cc12	-3.92%
Cc1noc(C)c1C(=O)c1c(C)[nH]n(-c2ccccc2)c1=O	-4.7%
CCOc1ccc(NC(=S)N2CCC(c3ccccc3OC)CC2)cc1	-6.67%
Cc1noc(C)c1C(=O)Oc1cccc2cccnc12	3.32%
O=C(Cn1nnc(N2CCOCC2)n1)N/N=C/c1ccc(-c2cccc([N+](=O)[O-])c2)o1	-7.32%
CCOc1c(N2CCCCC2)c(=O)c1=O	24.1% (active)
CNC(=S)Nc1cscc1S(=O)(=O)c1ccc(Cl)cc1	-6.95%
CSC(=CC(=O)c1cccs1)SC	-10.2%
CCOC(=O)C(=CNNc1ccc(C(=O)O)cc1[N+](=O)[O-])C(=O)OCC	-6.55%
CC(=O)c1ccc(NC(=O)OC2CCSC2)cc1 (configuration not stated)	-4.49%
N#Cc1sccc1Br	-7.39%
Clc1ccc(C=NCc2cccnc2)c(Cl)c1	-5.42%
O=c1c(-c2nc(-c3ccc(C(F)(F)F)cc3)no2)cnc2n1CCS2	-4.47%
Cc1nc(-c2ncc(-c3ccccc3)o2)c(C(F)(F)F)o1	-5.66%
COc1cccc(OCc2ccccc2)c1C#N	-5.84%
N/C(=N\S(=O)(=O)c1ccc(Cl)cc1)N1CCOCC1	-1.28%
Cc1cc(C)nc(NC(=S)c2ccc(NC(=O)/C=C/C(=O)O)cc2)n1	-5.82%
Cc1[nH]n(C)c(=O)c1C(=O)c1c(-c2c(Cl)cccc2Cl)noc1C	-6.37%
Cn1cc(Br)c(-c2ccc(NC(=O)Nc3ccc(Cl)cc3)cc2)n1	-8.08%
CN(C)c1cccc2c1c(NC(=O)Nc1ccc(OCc3ccccc3)cc1)nn2C	-3.92%

SMILES	activation
O=S(=O)(CCSc1ccc(C(F)(F)F)cn1)CCSc1ccc(C(F)(F)F)cn1	-4.73%
COc1ccc(C(=O)NNC(=O)c2c(OC)cc(C(F)(F)F)cc2C(F)(F)F)cc1	-1.51%
CCOC(=O)CN1C(=O)/C(=C\c2ccc(C)o2)N=C1c1ccccc1	-8.17%
S=C1NCN(CCCn2ccnc2)CN1	-6.28%
Cn1nnnc1SCC(=O)Nc1ccc(OC(F)(F)F)cc1	-4.06%
O=C(O)Cc1csc(NC(=O)CSc2nnnn2-c2ccc(O)cc2)n1	-6.18%
COc1cccc2c1c(NS(=O)(=O)c1cn(C)cn1)nn2C	-5.19%
O=C(Nc1ccc(OC(F)F)cc1)Nc1coc(-c2ccccc2)c1	-4.63%
COC(=O)/C(=C/c1ccccc1)c1ccccc1	-1.48%
Cn1cccc1-c1n[nH]c(=S)n1-c1ccc(Cl)cc1Cl	-4.04%
O=C(CN1C(=O)/C(=C/c2ccccc2Cl)N=C1c1ccccc1)c1ccccc1	15.2% (active)
O=C(Oc1ccc(Cl)cc1)c1snnc1-c1ccccc1	-5.24%
O=[N+]([O-])c1ccc(N2CCOCC2)cc1	-0.7%
COc1ccc(/C=N/N2CCC(=O)Nc3ccccc32)c(OC)c1	-4.04%
CN(C)c1ccc(/C=C(\C#N)S(C)(=O)=O)c(Cl)c1	-4.37%
CC(C)(C)c1ccc(C(=O)CC(N)=O)cc1	-7.09%
O=S(=O)(Oc1ccc(C2SCCS2)cc1)c1ccc(Br)cc1	-1.98%
O=C(Nc1cccnc1Oc1ncnc2cc(Cl)ccc12)c1ccc(F)cc1	-3.54%
O=C(Nc1ccc(C(F)(F)F)cn1)c1ccc(Oc2cc(Cl)cc(Cl)c2)o1	-5.62%
Cc1oc(C(C)(C)C)cc1C(=O)NC1Cc2ccccc2C1	-2.8%
CCN=C(NCC)Nc1ccc(Cl)cc1	-7.95%
COC(=O)c1cc(OC)c(OC)cc1NC(=O)c1ccccc1C(=O)O	0.04%
Cc1ccc(S(C)(=O)=NC(=O)NS(=O)(=O)Oc2ccc(Cl)cc2Cl)cc1 (configuration not stated)	-1.36%
O=C(NCc1csc(-c2cccs2)n1)Nc1ccccc1-c1ccccc1	-9.54%
CN1CCN(c2ccc(NC(=O)c3ccccc3)cc2)CC1	-7.3%
O=[N+]([O-])c1ccc(-c2nnnn2Cc2c(Cl)cccc2Cl)cc1	-2.65%
